Test [1] in a line: resazurin metabolic signal in HepG2 cells – cell-based, resazurin fluorescence, 24 h, PK04 Diversity Set, profiling panel (AID 1172). The note with it: HepG2 viability, higher = more signal. Background: The colour change of resazurin is a common sign of viable cells or microbes.
A short description of test [2]: budding yeast growth changes without added modifier – OD600, strain BY4716, 24 h, basal condition, primary screen (AID 1173). The following applies: S. cerevisiae BY4716 growth, OD600, 24 h; higher = more signal, called active from +8 up or from −8 down.
Test [3] is described as follows: viability profiling in MM1S myeloma cells – cell-based, resazurin fluorescence, basal, 24 h, PK04 Diversity Set, profiling panel (AID 1174).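 Note: MM1S multiple myeloma cell line.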 The following applies: higher = more signal, called active from +8 up or from −8 down.
Test [4] addresses Dihydroorotate dehydrogenase (quinone), mitochondrial (Plasmodium falciparum (isolate 3D7)) (UniProt Q08210). In words: inhibition of P. falciparum DHODH – biochemical, C-terminal His tag, absorbance 600 nm, primary screen (AID 1175).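 Note: recombinant parasite enzyme with a five histidine tag at its C terminus.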 The following applies: PfDHODH enzyme, DCIP absorbance 600 nm; higher = more signal, called active from +8 up or from −8 down.
Test [5] can be described thus: inhibition of PAO1 biofilm formation – strain PAO1, LB-PBS medium, absorbance 600 nm, primary screen (AID 1176). The note with it: P. aeruginosa PAO1 growth/biofilm, A600, 12 h; higher = more signal.
Test [6] can be described thus: growth modulation of vineyard yeast isolate – strain RM11-1a, OD600, basal, 24 h, primary screen (AID 1177).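 Note: cultures grown under basal conditions with no added stressor.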 The following applies: S. cerevisiae RM11-1a growth, OD600, 24 h; higher = more signal, called active from +8 up or from −8 down.
Test [7] in a line: growth of efflux-deficient E. coli DRC39 – strain DRC39, OD650, 24 h, E. coli filamentation inducers, primary screen (AID 1178).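 Note: growth measured as culture turbidity by optical density at 650 nm.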 The note with it: E. coli DRC39 acrAB, higher = more signal, called active from +8 up or from −8 down.
The nature of test [8]: growth of efflux-deficient E. coli DRC39 – strain DRC39, OD650, 48 h, E. coli filamentation inducers, primary screen (AID 1179).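 Note: screen aims at cell division blockers that make cells filament.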 The note with it: E. coli DRC39 delta-acrAB growth, higher = more signal, called active from +8 up or from −8 down.
Test [9] in a line: viability profiling in RPMI8226 myeloma cells – cell-based, resazurin fluorescence, basal, 24 h, PK04 Diversity Set, profiling panel (AID 1180).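 Note: RPMI8826 multiple myeloma cell line at 5000 cells per well.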 The following applies: higher = more signal.
Test [10] has as its target E3 ubiquitin-protein ligase XIAP (Homo sapiens) (UniProt P98170). As to the kind of experiment: small molecules binding XIAP protein – biophysical, small-molecule microarray, fluorescence 635 nm, primary screen (AID 1181).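 Note: score merges 667 nm emission and signal to noise over triplicate slides.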 The note with it: higher = more signal.
For test [11], the system named is XIP peptide (Xip251-270) binding. In words: XIP fragment 251-270 binding compounds – biochemical, small-molecule microarray, fluorescence 635/667 nm, 0.1 µg/mL protein, primary screen (AID 1182). The following applies: fluorescent protein binding, 635 nm, higher = more signal, called active from +8 up or from −8 down.
In test [12] the test system is XIP peptide (Xip251-270). In words: compounds binding XIP fragment 251-270 – biochemical, small-molecule microarray, fluorescence 635/667 nm, 0.5 µg/mL protein, primary screen (AID 1183). The note with it: fluorescence 635 nm, higher = more signal.
Test [13] in a line: blood-stage malaria parasite viability loss – strain 3D7, DAPI fluorescence, 100 nL, primary screen (AID 1184).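 Note: parasites grown inside human red blood cells in medium with human serum.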 The following applies: P. falciparum 3D7 growth, 3 d, higher = more signal.
The target in test [14] is Homeobox protein Hox-A13 (Mus musculus) (UniProt Q62424). In words: disruptors of Hoxa13 oligonucleotide interaction – biochemical, fluorescence polarization, labeled oligonucleotide, primary screen (AID 1185). The note with it: Hoxa13:DNA binding, 15 min, higher = more signal, called active from +8 up or from −8 down. On the technique in general: Fluorescence polarisation rises when a labelled molecule tumbles more slowly, as on binding a larger partner.

The nature of test [15]: blockers of DNA damage checkpoint Chk1 activation – imaging, HeLa, hydroxyurea, phospho-Chk1 antibody, percent positive cells, primary screen (AID 1186). The following applies: hydroxyurea-induced phospho-Chk1 immunofluorescence imaging, higher = more signal.
Test [16] in a line: blockers of DNA damage checkpoint Chk1 activation – imaging, HeLa, hydroxyurea, phospho-Chk1 nuclear intensity, primary screen (AID 1187). The following applies: hydroxyurea-induced phospho-Chk1 immunofluorescence imaging, higher = more signal.

Active and inactive are the calls of the source. Unless noted, the rule behind the calls is not given here.

Sequence of Homeobox protein Hox-A13 (Mus musculus) (Q62424 whole entry, looked up): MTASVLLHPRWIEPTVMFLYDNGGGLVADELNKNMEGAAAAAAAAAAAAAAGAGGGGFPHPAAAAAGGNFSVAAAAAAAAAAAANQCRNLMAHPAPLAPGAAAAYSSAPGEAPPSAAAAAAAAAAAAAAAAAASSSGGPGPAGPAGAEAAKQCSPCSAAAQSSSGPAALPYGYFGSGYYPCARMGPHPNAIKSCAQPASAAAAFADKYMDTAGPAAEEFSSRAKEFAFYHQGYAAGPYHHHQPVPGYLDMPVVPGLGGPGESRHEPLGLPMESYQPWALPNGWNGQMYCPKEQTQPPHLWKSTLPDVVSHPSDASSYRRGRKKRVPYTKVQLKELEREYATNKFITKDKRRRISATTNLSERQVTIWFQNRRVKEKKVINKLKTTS
Sequence of Dihydroorotate dehydrogenase (quinone), mitochondrial (Plasmodium falciparum (isolate 3D7)) (Q08210 whole entry, looked up): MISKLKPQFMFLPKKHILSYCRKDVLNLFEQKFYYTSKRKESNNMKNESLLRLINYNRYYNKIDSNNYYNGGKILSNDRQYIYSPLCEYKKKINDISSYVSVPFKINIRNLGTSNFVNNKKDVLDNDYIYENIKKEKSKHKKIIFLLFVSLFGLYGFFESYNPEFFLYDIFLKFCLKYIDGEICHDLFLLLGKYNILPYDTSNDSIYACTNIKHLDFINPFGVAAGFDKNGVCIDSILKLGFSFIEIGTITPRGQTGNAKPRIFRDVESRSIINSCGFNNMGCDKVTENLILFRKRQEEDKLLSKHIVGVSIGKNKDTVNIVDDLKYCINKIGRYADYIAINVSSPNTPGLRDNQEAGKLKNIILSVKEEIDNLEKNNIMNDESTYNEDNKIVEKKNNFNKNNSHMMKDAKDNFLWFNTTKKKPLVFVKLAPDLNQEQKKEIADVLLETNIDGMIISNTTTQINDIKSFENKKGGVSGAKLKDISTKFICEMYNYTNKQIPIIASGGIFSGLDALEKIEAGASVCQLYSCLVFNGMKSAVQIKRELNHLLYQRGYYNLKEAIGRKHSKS
Sequence of E3 ubiquitin-protein ligase XIAP (Homo sapiens) (P98170 whole entry, looked up, the tested form may be a part): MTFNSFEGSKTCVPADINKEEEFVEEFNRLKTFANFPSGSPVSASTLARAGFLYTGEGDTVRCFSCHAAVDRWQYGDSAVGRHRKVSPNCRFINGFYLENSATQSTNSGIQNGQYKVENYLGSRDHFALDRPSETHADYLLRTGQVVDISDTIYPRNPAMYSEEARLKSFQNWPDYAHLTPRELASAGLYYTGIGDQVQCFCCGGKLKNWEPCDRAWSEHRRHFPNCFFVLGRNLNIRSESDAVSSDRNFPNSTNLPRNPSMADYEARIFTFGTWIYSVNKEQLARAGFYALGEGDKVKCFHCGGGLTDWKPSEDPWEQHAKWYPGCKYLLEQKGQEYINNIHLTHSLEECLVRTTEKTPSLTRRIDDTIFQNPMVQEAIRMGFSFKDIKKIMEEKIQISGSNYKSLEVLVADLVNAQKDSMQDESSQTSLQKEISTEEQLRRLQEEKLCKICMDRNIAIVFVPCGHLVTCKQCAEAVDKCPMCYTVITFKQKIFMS

Consider `COc1cc2c(cc1O)C(c1cccs1)N(Cc1cccc(OC(F)(F)F)c1)CC2` (stereo not given), for which the z-score is -0.688 in [1]; -3.07 (inactive) in [2]; -1.11 (inactive) in [3]; -0.0623 (inactive) in test [5]; -0.728 (inactive) in test [6]; -0.0378 (inactive) in test [7]. Further, the z-score in test [8] is 1.14 (inactive); in test [9] it was -1.93; in [13], -1.9; in [14], -2.17 (inactive); in [15], -1.02 (inactive); in test [16], -2.12 (inactive). Also, the composite z-score in [4] was -4.69 (inactive); in [10] it was 0.171; in test [11], 1.78 (inactive); in test [12], 0.775.

Consider `O=C1NC(=O)C2C1C=CC(C(O)c1ccc(I)cc1)N2Nc1ccc(Cl)cc1Cl` (stereo not given), for which the z-score in test [1] was -1.99; in test [2], -15.1 (active); in test [3], -0.177 (inactive); in test [5], 2.06 (inactive); in test [6] it was -4.5 (inactive); in [7], 0.163 (inactive). Moreover, the z-score in [8] is -0.186 (inactive); in test [9], -0.137; in [13], 0.692; in [14], -3.94 (inactive); in test [15], 0.0215 (inactive); in test [16], 0.33 (inactive). Besides, the composite z-score was -1.4 (inactive) in test [4], -0.108 in test [10], 0.9 (inactive) in [11] and 0.284 in [12].

For the compound `O=C(NCCN1CCOCC1)[C@@H]1c2ccccc2C(=O)N(Cc2cc(C(F)(F)F)cc(C(F)(F)F)c2)[C@H]1c1ccc(CO)cc1`, the z-score in test [1] was -0.731; in test [2] it was 0.164 (inactive); in [3], 0.0896 (inactive); in test [5] it was 0.224 (inactive); in [6] it was 0.842 (inactive); in test [7], 1.06 (inactive). The z-score in [8] was 0.321 (inactive); in test [9] it was 0.0838; in test [13], -1.27; in [14], -4 (inactive); in test [15], -0.24 (inactive); in test [16], -0.268 (inactive). The composite z-score in [4] was 0.434 (inactive); in [10], -0.242; in test [11], 0.532 (inactive); in test [12], 0.304.

With `O=C1NC(=O)C2C1C=CC(C(O)C1CC=CCC1)N2Nc1ccccn1` (stereo not given), the z-score in [1] is -1.16; in [2] it was 1.05 (inactive); in test [3] it was -1.35 (inactive); in test [5], 0.916 (inactive); in test [6], 0.636 (inactive); in test [7], -0.857 (inactive). For the same compound, the z-score in [8] was -0.0662 (inactive); in [9] it was -1.57; in [13] it was 0.45; in test [14], -0.315 (inactive); in [15], 0.113 (inactive); in [16], -0.22 (inactive). In addition, the composite z-score in [4] is 1.07 (inactive); in test [10] it was 0.0512; in test [11], 0.467 (inactive); in test [12], 0.362.

With `COCCOC(=O)N1C(=O)[C@@]2(c3cc(C#CC4=CCCCC4)ccc31)[C@H](c1ccc(OCCO)cc1)N1[C@H](c3ccccc3)[C@H](c3ccccc3)OC(=O)[C@H]1[C@@H]2C(=O)N1CCc2cc(OC)c(OC)cc2C1`, the z-score in test [1] was -0.248; in test [2], 0.683 (inactive); in test [3], -0.607 (inactive); in [5], 2.68 (inactive); in [6] it was 4.26 (inactive); in test [7], 0.118 (inactive). The z-score in test [8] is 0.796 (inactive); in [9], 0.474; in [13], -2.06; in test [14], 3.66 (inactive); in [15] it was -0.0561 (inactive); in test [16], -0.0158 (inactive). The composite z-score was -0.0879 (inactive) in test [4], -0.0872 in [10], 0.411 (inactive) in [11] and 0.64 in [12].

Turning to `COCC(=C=CC[C@H](O)c1ccccc1OCCO)CCO`, the z-score in [1] was -0.504; in test [2] it was -0.547 (inactive); in [3], -0.251 (inactive); in test [5], 0.26 (inactive); in test [6] it was 0.338 (inactive); in [7], -0.135 (inactive). The z-score in test [8] was -0.113 (inactive); in test [9], -0.672; in test [13], -0.549; in test [14] it was -2.98 (inactive); in [15], 0.387 (inactive); in test [16] it was -0.186 (inactive). Moreover, the composite z-score in test [4] is -0.799 (inactive); in test [10], -0.252; in test [11], 2.87 (inactive); in [12] it was -0.501.

As for `C=CCOC(=O)[C@H]1[C@@H]2C(=O)O[C@@H](c3ccccc3)[C@@H](c3ccccc3)N2[C@@H](c2ccc(OCCOC(=O)[C@H]3C[C@H]4C(=O)N[C@@H](CCCCN(C)C)C(=O)N4[C@H]3c3cccc(OCCO)c3)cc2)[C@]12C(=O)Nc1ccc(I)cc12`, the z-score in test [1] is -0.0574; in test [2], 0.626 (inactive); in [3] it was -0.865 (inactive); in [5], 0.808 (inactive); in test [6], 1.75 (inactive); in test [7], -0.548 (inactive). In addition, the z-score in [8] was -1.02 (inactive); in [9] it was -0.316; in test [13], -0.355; in test [14], 5.48 (inactive); in test [15], -0.187 (inactive); in test [16], 0.0593 (inactive). The composite z-score in test [4] was 1.71 (inactive); in test [10], 0.194; in test [11], 0.718 (inactive); in [12] it was 0.634.

`NC(=O)[C@@H]1[C@H]2C(=O)O[C@H](c3ccccc3)[C@H](c3ccccc3)N2[C@H](c2ccc(O)cc2)[C@@]12C(=O)Nc1ccc(C#CC3=CCCCC3)cc12`: the z-score in test [1] is -0.712; in test [2] it was 0.761 (inactive); in test [3], -7.46 (inactive); in test [5] it was 0.802 (inactive); in [6] it was 2.07 (inactive); in test [7], -0.488 (inactive). In addition, the z-score in test [8] is -0.705 (inactive); in test [9], -6.39; in test [13] it was -0.303; in test [14] it was -0.487 (inactive); in test [15] it was 0.0025 (inactive); in test [16] it was 0.518 (inactive). For the same compound, the composite z-score in test [4] is 1.68 (inactive); in test [10], -0.0696; in test [11] it was 0.799 (inactive); in test [12], 0.619.

Take `C=CCN1C(=O)[C@]2(Cc3ccccc3)N=C(c3ccc(OCCCO)cc3)O[C@@H]2c2ccccc21`: the z-score in test [1] is -0.983; in test [2], -1.34 (inactive); in [3] it was -4.58 (inactive); in test [5] it was 0.824 (inactive); in test [6], 1.68 (inactive); in [7], 0.0733 (inactive). Besides, the z-score is 0.884 (inactive) in test [8]; -5.39 in test [9]; -2.1 in [13]; -1.6 (inactive) in test [14]; -0.535 (inactive) in test [15]; -0.461 (inactive) in test [16]. Besides, the composite z-score was -0.963 (inactive) in test [4], 0.33 in [10], 0.7 (inactive) in test [11] and 0.812 in test [12].

As to `O=C(CS)NCCCCCNC(=O)[C@@H]1C[C@@H]2C(=O)NCC(=O)N2[C@@H]1c1cccc(OCCO)c1`, the z-score was -0.28 in test [1]; -1.01 (inactive) in test [2]; 0.648 (inactive) in test [3]; 0.752 (inactive) in test [5]; -2.63 (inactive) in test [6]; 1.95 (inactive) in [7]. In addition, the z-score in [8] is 2.01 (inactive); in test [9], 0.847; in test [13], 0.082; in [14], -3.25 (inactive); in [15], -0.128 (inactive); in test [16], 0.361 (inactive). Further, the composite z-score in [4] was -0.61 (inactive); in test [10] it was -0.103; in test [11], 1.96 (inactive); in test [12], 0.343.

The record behind these values is PubChem BioAssay.
